# About 8,800 targets were measured; listed, in parts, are those with a hit and a random draw of the rest. About 0.5% of all pairs of compound and target were hits. Unmarked numbers belong to inactive results.
# Legend:
# Assay in all cases: log2 fold change, soluble protein after heating vs DMSO (PISA); higher = thermal stabilisation; K562 lysate, 10 uM; active = over 0.2 and 3.5 SD of the protein, either way, in both replicates (recomputed)
# [1] = compound: CN1CC[C@H](c2c(O)cc(O)c3c(=O)cc(-c4ccccc4Cl)oc23)[C@H](O)C1 [alvocidib]
# Outline: (§1)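 To prepare the extract, K562 pellets were dounce-homogenised in PBS pH 7.4 with 1 mM MgCl2, giving crude material at 1 mg/mL protein. This was treated with 10 μM compound for 30 min, then heated in aliquots for 3 min over 48°C-58°C before pooling and addition of NP-40 to 0.5% at 4°C. Centrifugation at 21,000xg for 90 min left soluble protein in the supernatant, which TMTpro 16plex LC-MS/MS quantified with equalised channel sums. Results are log-two fold changes in thermal stability compared with solvent controls, from duplicates.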
# [2] = compound: CN1CCc2c(c3ccccc3n2Cc2ccc(C(=O)NO)cc2)C1 [Tubastatin A]
# Outline: as §1
# [3] = compound: CNC(=O)C1=CC=CC=C1NC2=NC(=NC=C2Cl)NC3=C(C=C(C=C3)N4CCOCC4)OC
# Outline: as §1
# [4] = compound: CNC(=O)c1ccc(Nc2ncc(C(F)(F)F)c(NCc3nccnc3N(C)S(C)(=O)=O)n2)cc1 [defactinib]
# Outline: as §1
# [5] = compound: CNc1nc(-c2ccc3c(N)n[nH]c3c2)cc(N2C[C@@H](C(=O)NC3CCCCC3)CC[C@H]2C)n1
# Outline: as §1
# [6] = compound: COC(=O)N[C@@H](C)CNc1nccc(-c2cn(C(C)C)nc2-c2cc(Cl)cc(NS(C)(=O)=O)c2F)n1 [encorafenib]
# Outline: as §1
# [7] = compound: COC(=O)[C@H](CCSC)NC(=O)C1=C(C=C(C=C1)NC[C@H](CS)N)C2=CC=CC=C2
# Outline: as §1
# [8] = compound: COc1cc(Nc2ncc3c(n2)-c2ccc(Cl)cc2C(c2c(F)cccc2OC)=NC3)ccc1C(=O)O [alisertib]
# Outline: as §1
# [9] = compound: COc1cc2nc(-c3cc(F)ccc3O)nc(N[C@@H]3CNC[C@H]3C(C)(C)O)c2cc1OC
# Outline: as §1
# [10] = compound: COc1cc2ncnc(Nc3ccc(F)c(Cl)c3)c2cc1OCCCN1CCOCC1 [gefitinib]
# Outline: as §1
# [11] = compound: CS(=O)(=O)CCNCc1ccc(-c2ccc3ncnc(Nc4ccc(OCc5cccc(F)c5)c(Cl)c4)c3c2)o1 [lapatinib]
# Outline: as §1
# [12] = compound: CS(=O)(=O)N1CCN(Cc2cc3nc(-c4cccc5[nH]ncc45)nc(N4CCOCC4)c3s2)CC1 [pictilisib]
# Outline: as §1
# [13] = compound: C[C@@H](Oc1cc(-c2cnn(C3CCNCC3)c2)cnc1N)c1c(Cl)ccc(F)c1Cl [crizotinib]
# Outline: as §1
# [14] = compound: C[C@H](C1=CC=C(C=C1)C(=O)NC2=C3C=CNC3=NC=C2)N
# Outline: as §1
# [15] = compound: C[C@H](Nc1ncnc2nc[nH]c12)c1cc2cccc(Cl)c2c(=O)n1-c1ccccc1 [duvelisib]
# Outline: as §1
# [16] = compound: Cc1cc(Nc2cc(CN3CCOCC3)c3nc(C)c(Cc4ccc(Cl)cc4F)n3n2)n[nH]1 [gandotinib]
# Outline: as §1
# [17] = compound: Cc1cc(Nc2cc(N3CCN(C)CC3)nc(Sc3ccc(NC(=O)C4CC4)cc3)n2)n[nH]1 [tozasertib]
# Outline: as §1
# [18] = compound: Cc1ccc(-n2nc(C(C)(C)C)cc2NC(=O)Nc2ccc(OCCN3CCOCC3)c3ccccc23)cc1 [doramapimod]
# Outline: as §1
# [19] = compound: Cc1ccc(NC(=O)c2ccc(CN3CC[C@H](N(C)C)C3)c(C(F)(F)F)c2)cc1Nc1nccc(-c2cncnc2)n1 [bafetinib]
# Outline: as §1
# [20] = compound: Cc1cccc(CC(=O)N2CCc3c2ccc(-c2cn(C)c4ncnc(N)c24)c3F)n1
# Outline: as §1
# UniProt Q01628, sequence (Q01628 whole entry, looked up): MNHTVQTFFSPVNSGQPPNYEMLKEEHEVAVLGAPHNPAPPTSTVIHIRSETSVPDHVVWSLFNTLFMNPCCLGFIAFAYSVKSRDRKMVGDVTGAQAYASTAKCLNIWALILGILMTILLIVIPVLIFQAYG
# UniProt Q75QN2, sequence (Q75QN2 whole entry, looked up): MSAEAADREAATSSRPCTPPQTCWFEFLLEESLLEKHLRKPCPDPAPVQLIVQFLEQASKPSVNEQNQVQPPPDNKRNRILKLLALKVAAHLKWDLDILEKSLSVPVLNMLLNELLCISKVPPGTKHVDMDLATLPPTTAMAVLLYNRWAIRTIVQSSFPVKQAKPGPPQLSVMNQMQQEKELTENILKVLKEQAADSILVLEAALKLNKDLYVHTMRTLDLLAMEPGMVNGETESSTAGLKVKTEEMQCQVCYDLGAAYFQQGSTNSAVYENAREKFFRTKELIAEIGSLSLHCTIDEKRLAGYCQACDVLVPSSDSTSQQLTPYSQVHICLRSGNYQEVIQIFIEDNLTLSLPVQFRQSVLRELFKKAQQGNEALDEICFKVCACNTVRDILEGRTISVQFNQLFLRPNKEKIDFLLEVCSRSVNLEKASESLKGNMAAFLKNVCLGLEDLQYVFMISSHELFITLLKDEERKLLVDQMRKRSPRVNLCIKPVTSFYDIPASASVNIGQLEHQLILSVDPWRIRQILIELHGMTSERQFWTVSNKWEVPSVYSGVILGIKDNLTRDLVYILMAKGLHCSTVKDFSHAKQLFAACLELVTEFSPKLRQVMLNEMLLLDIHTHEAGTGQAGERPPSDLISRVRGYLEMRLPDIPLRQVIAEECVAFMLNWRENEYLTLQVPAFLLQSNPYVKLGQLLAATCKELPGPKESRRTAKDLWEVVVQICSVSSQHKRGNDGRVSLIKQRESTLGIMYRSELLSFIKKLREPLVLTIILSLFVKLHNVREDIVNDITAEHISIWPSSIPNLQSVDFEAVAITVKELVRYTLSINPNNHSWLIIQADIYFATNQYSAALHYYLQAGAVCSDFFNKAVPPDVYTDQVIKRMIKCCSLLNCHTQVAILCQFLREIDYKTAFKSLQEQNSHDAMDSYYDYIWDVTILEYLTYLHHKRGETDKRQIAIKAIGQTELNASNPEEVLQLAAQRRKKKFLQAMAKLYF
# UniProt P09211, sequence (P09211 whole entry, looked up): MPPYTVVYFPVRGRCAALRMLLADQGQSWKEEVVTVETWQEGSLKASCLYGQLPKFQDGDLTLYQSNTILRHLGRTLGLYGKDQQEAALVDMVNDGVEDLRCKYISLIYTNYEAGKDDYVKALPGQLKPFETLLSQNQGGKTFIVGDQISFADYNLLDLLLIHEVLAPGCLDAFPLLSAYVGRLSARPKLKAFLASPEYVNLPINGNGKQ
# UniProt Q9HAV0, sequence (Q9HAV0 whole entry, looked up): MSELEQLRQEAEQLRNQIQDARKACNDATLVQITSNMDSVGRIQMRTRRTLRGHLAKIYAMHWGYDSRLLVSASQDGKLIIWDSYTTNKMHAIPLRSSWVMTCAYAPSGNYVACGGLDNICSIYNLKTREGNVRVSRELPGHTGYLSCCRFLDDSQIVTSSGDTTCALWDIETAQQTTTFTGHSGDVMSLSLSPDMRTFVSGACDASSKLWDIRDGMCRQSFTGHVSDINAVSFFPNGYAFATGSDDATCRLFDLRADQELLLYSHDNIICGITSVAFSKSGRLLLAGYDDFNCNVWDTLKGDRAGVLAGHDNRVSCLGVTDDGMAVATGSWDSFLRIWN
# UniProt Q9P107, sequence (Q9P107 whole entry, looked up): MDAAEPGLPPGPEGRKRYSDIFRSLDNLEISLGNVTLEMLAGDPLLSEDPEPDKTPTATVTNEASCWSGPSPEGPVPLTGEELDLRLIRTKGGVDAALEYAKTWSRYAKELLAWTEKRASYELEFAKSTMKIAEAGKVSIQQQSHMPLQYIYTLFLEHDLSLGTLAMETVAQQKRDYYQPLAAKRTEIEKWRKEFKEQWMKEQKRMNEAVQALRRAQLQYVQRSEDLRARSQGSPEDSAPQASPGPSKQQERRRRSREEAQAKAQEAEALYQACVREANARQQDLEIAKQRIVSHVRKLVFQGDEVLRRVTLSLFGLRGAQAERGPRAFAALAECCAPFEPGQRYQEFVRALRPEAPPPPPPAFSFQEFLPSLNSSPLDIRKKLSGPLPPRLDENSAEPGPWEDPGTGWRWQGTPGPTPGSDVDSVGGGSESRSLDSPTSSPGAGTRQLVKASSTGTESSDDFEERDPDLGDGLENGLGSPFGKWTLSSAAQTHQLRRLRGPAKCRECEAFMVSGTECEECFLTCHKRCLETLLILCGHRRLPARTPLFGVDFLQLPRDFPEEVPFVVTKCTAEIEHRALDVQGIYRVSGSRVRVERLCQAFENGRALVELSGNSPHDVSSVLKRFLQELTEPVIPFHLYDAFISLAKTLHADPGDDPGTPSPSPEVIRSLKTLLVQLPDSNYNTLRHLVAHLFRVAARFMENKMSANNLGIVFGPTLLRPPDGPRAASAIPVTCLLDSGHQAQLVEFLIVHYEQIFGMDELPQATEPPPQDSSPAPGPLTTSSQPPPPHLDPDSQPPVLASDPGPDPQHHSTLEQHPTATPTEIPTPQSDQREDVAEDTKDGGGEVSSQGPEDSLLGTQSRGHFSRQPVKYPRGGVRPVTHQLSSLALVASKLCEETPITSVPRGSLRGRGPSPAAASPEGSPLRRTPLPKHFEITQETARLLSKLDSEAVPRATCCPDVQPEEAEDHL
# UniProt Q9NSE4, sequence (Q9NSE4 whole entry, looked up): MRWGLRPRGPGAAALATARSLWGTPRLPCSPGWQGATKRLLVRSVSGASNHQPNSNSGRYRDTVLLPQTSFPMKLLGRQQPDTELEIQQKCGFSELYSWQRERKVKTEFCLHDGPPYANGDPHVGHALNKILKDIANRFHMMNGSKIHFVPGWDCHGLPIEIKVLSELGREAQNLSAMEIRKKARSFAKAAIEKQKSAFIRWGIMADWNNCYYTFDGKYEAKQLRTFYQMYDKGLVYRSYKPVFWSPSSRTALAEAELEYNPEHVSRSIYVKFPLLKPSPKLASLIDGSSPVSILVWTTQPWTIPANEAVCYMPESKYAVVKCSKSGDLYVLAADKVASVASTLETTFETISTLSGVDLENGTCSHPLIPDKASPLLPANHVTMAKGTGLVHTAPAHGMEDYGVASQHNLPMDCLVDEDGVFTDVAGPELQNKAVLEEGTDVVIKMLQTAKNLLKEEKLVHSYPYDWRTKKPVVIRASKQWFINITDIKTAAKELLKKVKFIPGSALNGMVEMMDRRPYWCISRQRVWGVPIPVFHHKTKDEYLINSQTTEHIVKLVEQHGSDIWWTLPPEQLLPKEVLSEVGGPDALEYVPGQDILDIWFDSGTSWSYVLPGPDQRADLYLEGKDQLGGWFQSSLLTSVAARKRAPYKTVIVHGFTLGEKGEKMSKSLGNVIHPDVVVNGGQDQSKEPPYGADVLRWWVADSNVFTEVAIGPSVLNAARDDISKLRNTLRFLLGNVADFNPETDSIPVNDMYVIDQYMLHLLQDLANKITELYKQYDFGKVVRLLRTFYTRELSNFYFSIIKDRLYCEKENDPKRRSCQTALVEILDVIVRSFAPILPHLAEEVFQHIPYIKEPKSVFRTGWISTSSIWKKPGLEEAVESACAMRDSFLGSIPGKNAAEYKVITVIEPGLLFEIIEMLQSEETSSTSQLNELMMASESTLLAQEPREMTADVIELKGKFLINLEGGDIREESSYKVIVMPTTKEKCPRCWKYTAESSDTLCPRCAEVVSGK
# UniProt Q6AI08, sequence (Q6AI08 whole entry, looked up): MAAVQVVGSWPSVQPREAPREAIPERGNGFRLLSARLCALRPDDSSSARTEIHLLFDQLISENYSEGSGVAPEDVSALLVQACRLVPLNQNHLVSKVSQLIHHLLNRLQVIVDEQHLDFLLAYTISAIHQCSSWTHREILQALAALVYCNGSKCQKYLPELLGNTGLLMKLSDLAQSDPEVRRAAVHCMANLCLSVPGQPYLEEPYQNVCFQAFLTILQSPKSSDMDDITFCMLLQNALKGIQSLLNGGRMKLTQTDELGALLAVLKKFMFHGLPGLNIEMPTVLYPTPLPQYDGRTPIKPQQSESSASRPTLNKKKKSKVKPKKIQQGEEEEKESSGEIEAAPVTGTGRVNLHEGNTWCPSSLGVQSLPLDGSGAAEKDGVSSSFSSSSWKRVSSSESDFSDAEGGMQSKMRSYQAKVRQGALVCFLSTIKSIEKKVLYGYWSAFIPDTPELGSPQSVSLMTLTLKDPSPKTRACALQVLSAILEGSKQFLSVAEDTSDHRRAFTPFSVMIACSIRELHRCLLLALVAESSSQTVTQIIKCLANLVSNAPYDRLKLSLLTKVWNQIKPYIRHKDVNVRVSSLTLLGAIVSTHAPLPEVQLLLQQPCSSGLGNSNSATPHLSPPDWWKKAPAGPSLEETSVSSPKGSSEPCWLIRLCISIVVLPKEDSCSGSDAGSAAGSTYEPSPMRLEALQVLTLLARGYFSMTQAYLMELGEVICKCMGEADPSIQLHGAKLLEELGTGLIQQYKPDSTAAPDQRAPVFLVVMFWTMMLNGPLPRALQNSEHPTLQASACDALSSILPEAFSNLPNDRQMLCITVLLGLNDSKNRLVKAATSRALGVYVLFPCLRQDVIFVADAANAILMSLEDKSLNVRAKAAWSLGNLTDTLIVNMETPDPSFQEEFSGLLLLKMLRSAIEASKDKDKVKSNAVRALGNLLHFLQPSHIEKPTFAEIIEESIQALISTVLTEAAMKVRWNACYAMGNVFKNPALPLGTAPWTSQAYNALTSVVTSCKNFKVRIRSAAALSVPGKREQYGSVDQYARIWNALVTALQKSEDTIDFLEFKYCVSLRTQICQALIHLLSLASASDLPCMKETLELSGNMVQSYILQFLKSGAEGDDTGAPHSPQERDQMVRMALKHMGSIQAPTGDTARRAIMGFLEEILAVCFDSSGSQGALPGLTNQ
Target,log2 fold change [1],log2 fold change [2],log2 fold change [3],log2 fold change [4],log2 fold change [5],log2 fold change [6],log2 fold change [7],log2 fold change [8],log2 fold change [9],log2 fold change [10],log2 fold change [11],log2 fold change [12],log2 fold change [13],log2 fold change [14],log2 fold change [15],log2 fold change [16],log2 fold change [17],log2 fold change [18],log2 fold change [19],log2 fold change [20]
INTS8 (UniProt Q75QN2),-0.011,-0.013,0.083,0.084,0.011,0.098,-0.111,-0.008,-0.033,-0.04,0.028,0.104,-0.046,0.015,-0.051,-0.163,0.04,0.021,-0.142,0.036
HEATR6 (UniProt Q6AI08),0.03,-0.1,0.025,0.011,0.008,0.039,0.101,-0.028,-0.01,0.001,-0.014,-0.033,-0.112,-0.037,0.084,0.003,-0.003,-0.011,0.054,0.045
GMIP (UniProt Q9P107),-0.078,-0.139,0.088,0.033,-0.01,0.061,0.031,-0.014,-0.078,0.11,-0.046,-0.015,-0.006,0.029,-0.005,-0.024,-0.014,-0.049,-0.068,0.041
IARS2 (UniProt Q9NSE4),0.072,0.021,-0.026,0.004,-0.003,-0.006,0.014,-0.013,-0.011,0.004,-0.023,-0.013,-0.01,0.19,-0.007,-0.057,0.02,0.011,-0.002,-0.049
GSTP1 (UniProt P09211),0.04,-0.057,-0.017,0.008,-0.036,-0.052,0.061,0.037,-0.008,0.007,-0.015,0.021,-0.018,-0.025,0.001,-0.035,-0.007,-0.006,0.01,0.003
IFITM3 (UniProt Q01628),-0.001,-0.329,0.01,0.118,0.042,0.043,-0.142,0.109,-0.137,0.291,-0.123,-0.067,-0.089,-0.103,-0.005,0.035,-0.153,-0.034,0.09,-0.022
HMGN4 (UniProt O00479),0.581,-0.001,0.01,0.122,0.235,-0.072,-0.046,-0.074,-0.036,0.111,0.038,-0.044,0.047,1.19 (active),-0.074,-0.421,0.078,-0.163,0.6,-0.551
GNB4 (UniProt Q9HAV0),-0.114,-0.002,-0.091,–,0.01,-0.01,0.141,-0.168,0.095,-0.364 (active),0.031,-0.031,0.106,-0.058,0.015,0.094,-0.028,0.171,-0.033,0.074
